VACV Venus inh: vaccinia inhibition (Venus reporter) | Vaccinia virus Venus reporter expression, fluorescence | Potency, µM (highest dose often 36.5 µM), for the others: top-dose activity change, negative = inhibition, actives largely listed as inhibitors | 330,000 tested, 0.46% active; calls by dose curve; tested in A549 cells; further: potency means the concentration at half of the fitted maximal effect; nearly all actives have a fitted effect of over 30% in size
Vaccinia mCherry: inhibitors of vaccinia virus infection (mCherry reporter signal); Potency, µM (series often up to 36.5 µM), without a hit: at the highest dose activity change, negative = inhibition, hits mostly inhibitors; Vaccinia virus mCherry reporter infection, fluorescence; 310,000 tested, 0.63% active; AID 720579; calls by dose curve; tested in A549 cells; further: potency means the concentration at half of the fitted maximal effect; nearly all actives have a fitted effect of over 35% in size
FMDV inh: blocks foot and mouth disease virus | Potency, µM (titrated, usually from 57.9 µM), without a hit: top-dose activity change, negative = inhibition, usual class: inhibitors | FMDV antiviral cell-based qHTS | 410,000 tested, 1.2% active | AID 1159524; calls by dose curve; tested in HEK293T cells; further: read-out not given here; potency means the concentration at half of the fitted maximal effect; nearly all actives have a fitted effect of over 45% in size
HCMV inh: blocks human cytomegalovirus replication; HFF cells, HCMV-luciferase reporter, 72 h; active compounds read low; 410,000 tested, 4.5% active; activity change, negative = inhibition, % at 57.5 µM; in the data active means activity change below about -60%; inconclusive means no clear call, values can overlap the other calls; inactive means above about -39%
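Cell-based, HFFs, 1000 cells/well, 16 h 37C; cpds in DMSO + HCMV-luc, MOI 1 PFU/cell; 72 h 37C; OneGlo luminescence after 5 min RT; norm. to buffer vs Salinomycin 10uM.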
Marburg entry inh: Marburg virus entry inhibition; Marburg virus pseudotyped entry inhibition, cell reporter; Potency, µM (doses to about 37.8 µM), inactives show at the highest dose activity change, negative = inhibition, usual class: inhibitors; 300,000 tested, 1.8% active; calls by dose curve; tested in HEK293 cells; further: potency means the concentration at half of the fitted maximal effect
LASV entry inh: inhibitors of Lassa virus binding or cell entry. Lassa virus pseudotype entry inhibition, cell reporter. Potency, µM (highest dose often 37.9 µM), for the others: at the top dose activity change, negative = inhibition, actives largely listed as inhibitors. 300,000 tested, 1.2% active. AID 540256; calls by dose curve; tested in HEK293 cells; further: potency means the concentration at half of the fitted maximal effect; nearly all actives have a fitted effect of over 50% in size
Starred values were filed as active, the others as inactive; i = inactive; ? = inconclusive; . = no result shown; ! = a repeat was not active; [ ] = dose if it differs, or a comment. Shown are actives, neighbours in structure and some others; about 6.5% of the full set was active somewhere. On the % scale 0 is the no-effect control and ±100 the full control effect.

SMILES	VACV Venus inh	Vaccinia mCherry	FMDV inh	HCMV inh	Marburg entry inh	LASV entry inh
COc1ccc(OC)c(-n2cnc3cc(C(=O)NCCc4ccccc4)ccc32)c1	-13%	-3%	32%	22	.	7%[46.1 µM]
Cn1cc[n+](C)c1P(=S)(c1ccccc1)c1ccccc1	-6%	i	-10%	-10	.	.
Cc1cc(C(=O)NNC(=O)c2c(-c3c(Cl)cccc3Cl)noc2C)no1	-5%	-16%	-8%	4	27%	7%
Nc1ccc2c(c1)OC1(CCCC1)O2	-17%	-17%	1.4µM*	-86*	?	16µM*
COc1ccc(Cl)cc1-c1nc(-c2ccc(NC(=O)c3ccncc3)cc2)no1	5%	-7%	-20%	-36	-12%	-17%
CC1CN(S(=O)(=O)c2cc(C(=O)NCc3ccncc3)ccc2Cl)CC(C)O1 (stereo unspecified)	.	.	2%	-19	.	.
C=C(C)COc1ccc2oc(C)c(C(=O)OCCOC)c2c1	.	.	-14%	-15	5%	18%
COCC(=O)N1CCC(Oc2ccc(C(=O)N(C)CCCC3CCCC3)cc2)CC1	.	.	?	-67*	.	.
O=C(NCCc1ccc(Cl)cc1)c1ccc(CS(=O)Cc2ccccc2Cl)o1 (stereo unspecified)	-8%	-15%	?	-66*!	.	?
COc1ccc(N=C2NC(=O)C(CC(=O)NCCc3ccc(OC)c(OC)c3)S2)cc1 (stereo unspecified)	-14%	-1%	-5%	-21	15%[46.1 µM]	?
O=C(NC(Cc1c[nH]c2ccccc12)C(=O)Nc1ccc(F)cc1)c1cccs1 (stereo unspecified)	13%	?	-17%	?	?	1.4µM*
CCn1c(SCC(=O)c2cc(C)ccc2C)nc2cc(S(=O)(=O)N3CCOCC3)ccc21	-14%	i	-27%	-63*	?	-15%
C[C@H](CO)N1C[C@H](C)[C@@H](CN(C)CC2CCCCC2)Oc2c(NC(=O)Cc3ccccc3)cccc2C1=O	10µM*	?	-17%	-21	.	.
CCOc1ccc(OC(=O)c2sc3ncn(Cc4cccc(F)c4)c(=O)c3c2C)cc1	-13%	-2%	-22%	-9	.	?
Cc1nc2nc(-c3ccc(F)cc3)cn2nc1C	-8%	-14%	-26%	205	.	.
CCSc1nc(N)c(C#N)c(-c2ccccc2Cl)c1C#N	.	.	-25%	-63*	-1%	-13%
Nc1ccc(Cc2ccc([N+](=O)[O-])cc2)cc1	-13%	-22%	-18%	-64*	-2%[46.1 µM]	11%[46.1 µM]
FC(F)(F)c1ccncc1-c1nnnn1-c1ccc(Cl)cc1	-3%	i	-26%	?	?	-5%
CCn1cc([N+](=O)[O-])c(C(=O)Nc2ccn(C34CC5CC(CC(C5)C3)C4)n2)n1	-16%	-18%	-22%	-32	?	2%
O=C(NCc1ccc(F)cc1)c1c(O)nc2ccccn2c1=O	2%	-2%	-7%	-61*	19%[46.1 µM]	.
Cc1nc2sc(C(=O)N(C)c3ccccc3)c(NC(=O)c3ccccc3Cl)c2c(C)c1C	-7%	-3%	-21%	2	12%[46.1 µM]	?
COCCCn1c(=N)c(C(=O)NCc2ccco2)cc2c(=O)n3ccccc3nc21	4%	7%	-15%	-13	2.5µM*	6%[46.1 µM]
Cc1ccc(S(=O)(=O)N2CCN(c3ccnc4cc(Cl)ccc34)CC2)cc1	-4%	-13%	-9%	-61*	5µM*	-22%[46.1 µM]
COC(=O)c1cc2sccc2n1Cc1nc(-c2ccc(C)cc2)oc1C	1%	-11%	-13%	-16	?	.
Cc1ccc(S(=O)(=O)c2cn(Cc3ccccc3F)c3cc4c(cc3c2=O)OCO4)cc1	?	?	48%	-4	?	-2%[46.1 µM]
COC(=O)C1=C(c2ccc(F)cc2OCc2ccccc2)C[C@@H]2CC[C@H]1N2C(=O)NCc1ccc(C)cc1	?	-3%	-3%	-67*	.	.
COC(=O)c1cccc(C(=O)NCc2nc(-c3cccc(NC(=O)c4ccoc4C)c3)oc2C)c1	-23%	-26%	22µM*	.	.	.
NS(=O)(=O)c1ccc(CNC(=S)Nc2ccc(Cl)c(Cl)c2)cc1	-13%	i	-7%	-74*	?	13%[46.1 µM]
CCCCN(C)C(=O)c1ccc(Nc2nc(C(N)Cc3ccc(C(F)(F)F)cc3)cs2)nc1 (stereo unspecified)	-21%	-20%	-23%	-76*	.	.
Cc1cccc(COCC(Cc2ccccc2)N2CCN(C(=O)c3cccc(C)c3)CCC2=O)c1 (stereo unspecified)	-27%	-16%	-17%	27	-39%	7.3µM*
